PubChem BioAssay (Tox21)
“And” between values parts separate entries of the source, which are not always exact repeats. Identical values can stand only once. Records with an inconclusive call do not appear. The source made the active and inactive calls. Unless noted, calls follow the shape of the dose curve; as a rule, active = well fitted curve in the direction sought with a large enough effect in the repeat runs; inconclusive = weak or mixed curves; inactive = no such curve, though single readings can be large; an effect the other way counts as inactive or inconclusive.

How the values were obtained:
[1] = biological target: Acetylcholinesterase (Homo sapiens) (UniProt P22303); assay: Acetylcholinesterase (AChE) small molecule antagonists: enzyme-based qHTS assay with human liver microsomes (AID 1347399; calls by dose curve; also: nearly all actives have a fitted effect of over 60% in size; also: potency is read from the fitted curve at half-maximal effect); conditions: Potency: qHTS inhibition
How it was run: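 Recombinant human AChE (50 mU/mL in the enzyme mix) and human liver microsomes (0.25 mg/mL final) were preincubated with compound and NADPH (0.25 mg/mL final) for 30 min at 37 C. Acetylthiocholine/DTNB was then added; thiocholine was read colorimetrically after 10 min at room temperature.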

[2] = biological target: Cytochrome P450 2C19 (Homo sapiens) (UniProt P33261); assay: Cytochrome P450 Family 2 Subfamily C Member 19 (CYP2C19) small molecule antagonists: luciferase reporter qHTS assay (AID 1671197); also: nearly all actives have a fitted effect of over 65% in size; also: potency is read from the fitted curve at half-maximal effect
How it was run: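 P450-Glo CYP2C19 screening system; proluciferin substrate; DMSO compound stocks; 10 min RT preincubation; NADPH regeneration, 1 h at 37C; luciferin detection reagent, 20 min RT; luminescence as RLU.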

[3] = biological target: Cytochrome P450 2C9 (Homo sapiens) (UniProt P11712); assay: Cytochrome P450 Family 2 Subfamily C Member 9 (CYP2C9) small molecule antagonists: luciferase reporter qHTS assay (AID 1671198); also: nearly all actives have a fitted effect of over 50% in size; also: potency is read from the fitted curve at half-maximal effect
How it was run: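 P450-Glo proluciferin substrate with CYP2C9 enzyme; 10 min RT preincubation, then NADPH regeneration 1 h at 37C; luciferin detection reagent 20 min RT, luminescence in relative luminescence units.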

[4] = biological target: Cytochrome P450 1A2 (Homo sapiens) (UniProt P05177); assay: Cytochrome P450 Family 1 Subfamily A Member 2 (CYP1A2) small molecule antagonists: luciferase reporter qHTS assay (AID 1671199); also: nearly all actives have a fitted effect of over 50% in size; also: potency is read from the fitted curve at half-maximal effect
How it was run: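 P450-Glo CYP1A2 enzyme–proluciferin substrate mix with compound 10 min at room temperature, then NADPH regeneration 1 h at room temperature. Luciferin detection reagent added, luminescence read after 20 min; furafylline positive control.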

[5] = biological target: Voltage-gated inwardly rectifying potassium channel KCNH2 (Homo sapiens) (UniProt Q12809); assay: Human Ether-a-go-go-Related Gene (hERG) channel small molecule antagonists: fluorescence cell-based qHTS assay (AID 1671200); also: nearly all actives have a fitted effect of over 50% in size; also: potency is read from the fitted curve at half-maximal effect
How it was run: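 hERG-U2OS cells plated overnight at 37 C, loaded with FluxOR II dye 1 h at RT in dark; after 10 min, thallium stimulus added. Fluorescence (480/540 nm) read kinetically for 2 min at 1 s intervals.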

[6] = biological target: Cytochrome P450 3A4 (Homo sapiens) (UniProt P08684); assay: Cytochrome P450 Family 3 Subfamily A Member 4 (CYP3A4) small molecule antagonists: luciferase reporter qHTS assay (AID 1671201); also: nearly all actives have a fitted effect of over 50% in size; also: potency is read from the fitted curve at half-maximal effect
How it was run: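 P450-Glo CYP3A4 luminescent assay: compounds preincubated 10 min at room temperature with enzyme and proluciferin substrate, NADPH regeneration added, 1 h room-temperature reaction, stopped with luciferin detection reagent; luminescence read after 20 min. Ketoconazole positive control.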

[7] = biological target: Cytochrome P450 2D6 (Homo sapiens) (UniProt P10635); assay: Cytochrome P450 Family 2 Subfamily D Member 6 (CYP2D6) small molecule antagonists: luciferase reporter qHTS assay (AID 1671196)
How it was run: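 Cell-free P450-Glo system: CYP2D6 with proluciferin substrate was pre-incubated with compound for 10 min, then reacted with NADPH regeneration for 1 h at room temperature. Luciferin product was detected after 20 min, and data were reported as relative luminescence units.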

Measured: Potency

Cytochrome P450 3A4 (Homo sapiens), sequence (P08684 whole entry, looked up): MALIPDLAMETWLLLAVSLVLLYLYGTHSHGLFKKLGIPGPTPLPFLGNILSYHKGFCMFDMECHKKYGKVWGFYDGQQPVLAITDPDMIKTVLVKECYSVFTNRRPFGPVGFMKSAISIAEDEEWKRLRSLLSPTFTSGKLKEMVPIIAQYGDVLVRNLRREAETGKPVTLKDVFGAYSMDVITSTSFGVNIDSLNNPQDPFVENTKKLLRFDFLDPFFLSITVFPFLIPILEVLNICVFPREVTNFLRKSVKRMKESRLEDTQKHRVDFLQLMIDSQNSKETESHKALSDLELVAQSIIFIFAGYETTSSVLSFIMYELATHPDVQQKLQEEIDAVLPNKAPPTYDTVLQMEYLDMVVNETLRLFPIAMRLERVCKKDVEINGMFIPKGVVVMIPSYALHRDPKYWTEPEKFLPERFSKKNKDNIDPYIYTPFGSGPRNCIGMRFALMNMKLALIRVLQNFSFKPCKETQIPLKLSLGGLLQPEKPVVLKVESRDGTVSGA
Voltage-gated inwardly rectifying potassium channel KCNH2 (Homo sapiens), sequence (Q12809 whole entry, looked up): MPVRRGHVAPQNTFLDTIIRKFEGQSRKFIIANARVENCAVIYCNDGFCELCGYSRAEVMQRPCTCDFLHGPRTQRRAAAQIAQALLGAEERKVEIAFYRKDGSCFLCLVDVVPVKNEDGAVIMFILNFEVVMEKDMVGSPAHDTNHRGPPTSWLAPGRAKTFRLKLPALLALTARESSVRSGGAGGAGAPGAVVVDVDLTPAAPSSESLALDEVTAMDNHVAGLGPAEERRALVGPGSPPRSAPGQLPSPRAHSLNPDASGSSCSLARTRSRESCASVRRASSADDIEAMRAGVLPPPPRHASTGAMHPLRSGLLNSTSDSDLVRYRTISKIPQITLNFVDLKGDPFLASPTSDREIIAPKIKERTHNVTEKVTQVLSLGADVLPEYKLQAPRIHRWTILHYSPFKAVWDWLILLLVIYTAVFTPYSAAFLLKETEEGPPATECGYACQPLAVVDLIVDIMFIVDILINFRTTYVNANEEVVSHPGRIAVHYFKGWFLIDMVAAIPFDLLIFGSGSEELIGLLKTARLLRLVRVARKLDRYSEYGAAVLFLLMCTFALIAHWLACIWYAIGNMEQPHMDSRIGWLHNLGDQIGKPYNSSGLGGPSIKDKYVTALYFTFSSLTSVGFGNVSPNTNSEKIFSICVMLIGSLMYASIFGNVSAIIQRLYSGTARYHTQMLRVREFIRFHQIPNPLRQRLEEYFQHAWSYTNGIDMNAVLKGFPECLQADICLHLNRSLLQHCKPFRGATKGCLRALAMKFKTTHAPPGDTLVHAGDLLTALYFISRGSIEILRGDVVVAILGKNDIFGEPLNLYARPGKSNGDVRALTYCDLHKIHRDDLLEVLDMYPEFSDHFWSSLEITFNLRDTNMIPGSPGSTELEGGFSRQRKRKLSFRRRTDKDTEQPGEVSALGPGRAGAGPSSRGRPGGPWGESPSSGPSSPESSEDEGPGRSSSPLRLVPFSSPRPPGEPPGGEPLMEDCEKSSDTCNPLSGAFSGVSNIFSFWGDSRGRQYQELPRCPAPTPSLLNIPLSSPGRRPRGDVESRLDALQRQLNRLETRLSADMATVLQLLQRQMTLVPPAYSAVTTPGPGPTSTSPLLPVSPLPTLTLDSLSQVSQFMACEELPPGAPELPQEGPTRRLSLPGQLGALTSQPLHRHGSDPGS
Acetylcholinesterase (Homo sapiens), sequence (P22303 whole entry, looked up): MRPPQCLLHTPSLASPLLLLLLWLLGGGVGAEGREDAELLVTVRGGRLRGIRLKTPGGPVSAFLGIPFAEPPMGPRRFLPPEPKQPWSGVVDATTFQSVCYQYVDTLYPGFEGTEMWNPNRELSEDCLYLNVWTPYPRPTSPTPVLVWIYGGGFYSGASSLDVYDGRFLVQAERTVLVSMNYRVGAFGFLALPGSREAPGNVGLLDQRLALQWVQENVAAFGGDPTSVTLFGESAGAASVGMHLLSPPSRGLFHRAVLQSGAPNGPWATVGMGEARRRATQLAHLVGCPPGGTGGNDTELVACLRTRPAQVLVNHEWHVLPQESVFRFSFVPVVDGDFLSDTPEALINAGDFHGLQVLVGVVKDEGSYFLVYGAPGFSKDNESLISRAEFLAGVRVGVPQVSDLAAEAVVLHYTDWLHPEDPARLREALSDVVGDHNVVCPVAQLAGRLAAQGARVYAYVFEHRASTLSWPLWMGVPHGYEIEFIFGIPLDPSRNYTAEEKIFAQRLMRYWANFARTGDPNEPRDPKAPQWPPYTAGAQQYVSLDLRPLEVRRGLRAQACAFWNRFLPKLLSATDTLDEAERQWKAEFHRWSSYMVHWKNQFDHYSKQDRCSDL
Cytochrome P450 1A2 (Homo sapiens), sequence (P05177 whole entry, looked up): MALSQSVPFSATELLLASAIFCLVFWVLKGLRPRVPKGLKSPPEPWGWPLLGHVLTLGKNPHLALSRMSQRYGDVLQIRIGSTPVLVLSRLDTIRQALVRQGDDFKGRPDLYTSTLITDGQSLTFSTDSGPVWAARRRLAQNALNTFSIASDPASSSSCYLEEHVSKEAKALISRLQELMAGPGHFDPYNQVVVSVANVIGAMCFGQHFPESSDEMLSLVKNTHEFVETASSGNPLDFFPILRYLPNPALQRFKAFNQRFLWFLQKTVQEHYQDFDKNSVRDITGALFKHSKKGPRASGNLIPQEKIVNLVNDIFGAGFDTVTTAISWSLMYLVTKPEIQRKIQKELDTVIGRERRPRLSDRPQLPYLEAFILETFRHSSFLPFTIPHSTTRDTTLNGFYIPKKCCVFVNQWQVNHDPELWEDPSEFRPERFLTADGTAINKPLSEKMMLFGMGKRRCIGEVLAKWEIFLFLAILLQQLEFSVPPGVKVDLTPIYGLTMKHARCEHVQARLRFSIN
Cytochrome P450 2C9 (Homo sapiens), sequence (P11712 whole entry, looked up): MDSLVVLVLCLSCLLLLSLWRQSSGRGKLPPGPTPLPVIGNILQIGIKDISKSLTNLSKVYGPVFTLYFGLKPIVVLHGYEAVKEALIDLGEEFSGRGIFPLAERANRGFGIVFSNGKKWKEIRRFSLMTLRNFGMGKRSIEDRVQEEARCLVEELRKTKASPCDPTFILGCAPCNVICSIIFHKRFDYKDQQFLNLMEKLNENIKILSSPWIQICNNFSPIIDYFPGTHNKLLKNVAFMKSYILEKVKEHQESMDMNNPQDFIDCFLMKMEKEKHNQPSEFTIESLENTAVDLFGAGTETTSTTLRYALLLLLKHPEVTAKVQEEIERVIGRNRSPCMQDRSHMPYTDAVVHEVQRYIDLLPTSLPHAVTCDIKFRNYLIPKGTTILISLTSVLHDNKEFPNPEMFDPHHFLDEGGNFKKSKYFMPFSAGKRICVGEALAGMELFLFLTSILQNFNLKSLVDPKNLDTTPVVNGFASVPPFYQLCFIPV
Cytochrome P450 2D6 (Homo sapiens), sequence (P10635 whole entry, looked up): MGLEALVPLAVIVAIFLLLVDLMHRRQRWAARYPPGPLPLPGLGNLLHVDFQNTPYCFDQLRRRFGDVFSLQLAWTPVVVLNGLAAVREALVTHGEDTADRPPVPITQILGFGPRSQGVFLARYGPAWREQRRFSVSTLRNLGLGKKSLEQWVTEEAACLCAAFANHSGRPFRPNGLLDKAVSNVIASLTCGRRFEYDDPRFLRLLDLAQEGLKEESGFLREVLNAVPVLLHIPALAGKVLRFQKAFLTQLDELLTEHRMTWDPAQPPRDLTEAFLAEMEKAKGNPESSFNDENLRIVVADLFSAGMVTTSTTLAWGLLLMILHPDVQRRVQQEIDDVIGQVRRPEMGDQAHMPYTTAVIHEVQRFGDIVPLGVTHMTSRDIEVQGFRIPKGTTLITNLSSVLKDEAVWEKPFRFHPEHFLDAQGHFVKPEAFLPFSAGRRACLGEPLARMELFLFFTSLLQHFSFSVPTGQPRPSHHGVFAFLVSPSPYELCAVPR
Cytochrome P450 2C19 (Homo sapiens), sequence (P33261 whole entry, looked up): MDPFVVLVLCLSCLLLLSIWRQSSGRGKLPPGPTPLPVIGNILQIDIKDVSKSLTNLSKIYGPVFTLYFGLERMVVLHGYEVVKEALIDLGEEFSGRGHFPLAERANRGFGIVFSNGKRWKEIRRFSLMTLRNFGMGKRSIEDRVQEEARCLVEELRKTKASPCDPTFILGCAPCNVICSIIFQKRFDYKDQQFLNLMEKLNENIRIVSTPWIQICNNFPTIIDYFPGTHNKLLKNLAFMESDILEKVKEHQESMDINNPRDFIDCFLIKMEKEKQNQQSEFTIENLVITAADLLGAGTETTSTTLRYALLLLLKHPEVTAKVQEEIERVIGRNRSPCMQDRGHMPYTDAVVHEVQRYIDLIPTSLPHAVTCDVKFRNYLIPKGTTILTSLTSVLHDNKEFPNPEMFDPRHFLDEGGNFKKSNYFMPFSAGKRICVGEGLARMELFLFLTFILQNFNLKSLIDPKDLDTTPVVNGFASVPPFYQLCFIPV

CC(C)Oc1cccc(NC(=O)c2ccccc2C(F)(F)F)c1
active: [2] 3.99 µM | [3] 13 µM | [4] 10.6 µM | [5] 50.4 µM
inactive: [1]

C[C@@H]1CC[C@@]2(OC1)O[C@H]1[C@@H](O)[C@H]3[C@@H]4CC[C@H]5C[C@@H](O[C@@H]6O[C@H](CO)[C@H](O[C@@H]7O[C@H](CO)[C@@H](O)[C@H](O[C@@H]8OC[C@@H](O)[C@H](O)[C@H]8O)[C@H]7O[C@@H]7O[C@H](CO)[C@@H](O)[C@H](O[C@@H]8O[C@H](CO)[C@@H](O)[C@H](O)[C@H]8O)[C@H]7O)[C@H](O)[C@H]6O)[C@H](O)C[C@]5(C)[C@H]4CC[C@]3(C)[C@H]1[C@@H]2C
inactive: [1] | [2] | [3] | [4]
active: [5] 11.6 µM

CC(C)(c1ccc(O)c(-c2ccccc2)c1)c1ccc(O)c(-c2ccccc2)c1
inactive: [1] | [5]
active: [2] 17.8 µM | [3] 3.17 µM | [4] 35.6 µM | [6] 5.03 µM

CC(C)CCCCCOC(=O)c1ccccc1C(=O)OCCCCCC(C)C
inactive: [1] | [5]
active: [2] 39.5 µM | [3] 12.5 µM | [6] 2.79 µM

COP(=O)(CCC(=O)NCO)OC
inactive: [1] | [2] | [3] | [4] | [5] | [6]

Cc1cc(C(C)(C)c2cc(C)c(O)c(C)c2)cc(C)c1O
active: [2] 1.22 µM | [3] 3.07 µM | [4] 38.6 µM | [6] 2.73 µM
inactive: [1] | [5]

Clc1ccc(-c2ccc(Cl)c(Cl)c2Cl)c(Cl)c1Cl
active: [2] 1.91 µM | [3] 17 µM | [4] 33.9 µM
inactive: [1] | [5] | [6]

CCCCCCCCCBr
inactive: [1] | [2] | [3] | [5] | [6]

CN(C)S(=O)(=O)N(SC(F)(Cl)Cl)c1ccccc1
active: [1] 71 µM | [2] 11.2 µM | [3] 3.56 µM | [4] 22.4 µM | [5] 19.5 µM
inactive: [6]

S=C(SSC(=S)N1CCCCC1)N1CCCCC1
inactive: [1] | [5]
active: [2] 6.92 µM | [3] 6.92 µM

O=[N+]([O-])c1ccc2ccc3cccc4ccc1c2c34
active: [4] 0.224 µM
inactive: [1] | [2] | [3] | [5] | [6]

CCSC(C)CC1CC(=O)C(/C(CC)=N/OC/C=C/Cl)=C(O)C1 (configuration not stated)
active: [2] 9.77 µM | [3] 13.8 µM | [6] 8.71 µM
inactive: [1] | [5]

CCN(CC)C(=S)[S-].CCN(CC)C(=S)[S-].[Zn+2]
active: [2] 49.8 µM | [3] 15.8 µM | [5] 8.63 µM
inactive: [1] | [4]

CC1CCC(C(C)C)C(OC(=O)c2ccccc2N)C1 (configuration not stated)
active: [2] 1.11 µM | [3] 2.48 µM | [4] 12.4 µM | [5] 43 µM
inactive: [1] | [6]

CC(C)C1CCC(Cc2ccc(Cl)cc2)C1(O)Cn1cncn1 (configuration not stated)
active: [2] 0.353 µM | [3] 0.789 µM | [4] 31.4 µM | [5] 34.3 µM | [6] 0.0498 µM
inactive: [1]

CC1(C)[C@H](C(=O)O[C@H](C#N)c2cccc(Oc3ccccc3)c2)[C@@H]1/C=C(\Cl)C(F)(F)F
inactive: [1] | [5] | [6]
active: [2] 5.86 µM and 7.1 µM | [3] 8.28 µM and 7.96 µM

Oc1ccc(C(c2ccc(O)cc2)(C(F)(F)F)C(F)(F)F)cc1
inactive: [1] | [4]
active: [2] 5 µM and 2.83 µM | [3] 3.16 µM and 2 µM | [5] 43.4 µM | [6] 35.4 µM and 35.6 µM

Clc1ccc(Oc2ccccc2)cc1
inactive: [1] | [7] | [6]

Cc1cc(C)c(C2=C(OC(=O)CC(C)(C)C)C3(CCCC3)OC2=O)c(C)c1
active: [6] 37.3 µM
inactive: [1] | [7] | [5]

CCCCCCCCCCBr
inactive: [1] | [2] | [3] | [5] | [6]

NNC(=O)c1ccccc1
active: [2] 41 µM | [3] 41 µM | [4] 32.6 µM | [6] 36.6 µM
inactive: [1] | [5]

CC(C)OS(C)(=O)=O
inactive: [1] | [2] | [3] | [5] | [6]
active: [4] 40.2 µM

CC(C)N1C(=O)N(c2ccccc2)CSC1=NC(C)(C)C
active: [2] 7.1 µM | [3] 6.33 µM | [4] 31.7 µM | [6] 31.7 µM
inactive: [1]

CCCCOP(=O)(CCCC)OCCCC
active: [2] 11.2 µM | [3] 31.7 µM | [4] 31.7 µM
inactive: [1] | [5]

CCc1ccccc1C
inactive: [1] | [2] | [3] | [4] | [5] | [6]

CC(C)(C)c1ccc(CSc2cnn(C(C)(C)C)c(=O)c2Cl)cc1
active: [2] 7.96 µM | [3] 6.33 µM | [4] 25.2 µM
inactive: [1] | [6]

Oc1ccc(C(=C(Cl)Cl)c2ccc(O)cc2)cc1
inactive: [1]
active: [2] 12.6 µM | [3] 5.63 µM | [4] 39.8 µM | [6] 11.2 µM

CC(C)(C)c1cc([N+](=O)[O-])cc(C(C)(C)C)c1O
active: [2] 31.7 µM | [3] 12.6 µM | [4] 31.7 µM
inactive: [1] | [6]

NC(=O)CCl
inactive: [1] | [2] | [3] | [4] | [5] | [6]

C[C@]12CC[C@H]3[C@@H](CCC4=CC(=O)CC[C@@]43C)[C@@H]1CC[C@@H]2O
inactive: [1] | [7] | [6]

ClCc1ccccc1CCl
inactive: [1] | [2] | [3] | [5] | [6]
